# Hits are enriched below; roughly 3.3% of the tested compounds scored in any of these assays.
# Cl transport mod = modulators of human KCC2 chloride dependent transport | Q9H2X9 | AID 1456 | B-score of Tl+ flux slope (higher = more flux/activation; lower = inhibition) at 10 µM | 190,000 tested, 2.2% active | KCC2 cells, thallium flux FluoZin-2 fluorescence;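 active = thallium flux slope and its plate-corrected score both differing from the plate sample mean at a set confidence after two filtering rounds, in either direction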;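 note: slope of fluorescence scaled to starting intensity during 10 to 20 s after thallium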
# PHOSPHO1 block = blocks human PHOSPHO1 phosphatase activity | recombinant PHOSPHO1, absorbance phosphatase assay | inhibition, % at 13.3 µM | 290,000 tested, 1.1% active; in the data active = inhibition above about 60%
# Calb FLC = C. albicans growth modulation with fluconazole; 300,000 tested, 0.57% active; C. albicans CaCi-2 (fluconazole-resistant clinical isolate) + fluconazole, Alamar Blue growth, 48 h; AID 1979; growth inhibition, % (concentration not given with the values);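 active = growth inhibition above about 58% in most replicates, limit read from the data, passing the limit was not always enough; inconclusive = exactly half the replicates above a set limit; inactive = most replicates below a set limit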;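 note: all wells also contain fluconazole at 8 µg/ml as a sub-toxic cotreatment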
# Efflux pump mplx = blocks antifungal efflux pumps in multiplex yeast assay | inhibition, % at 10 µM | AID 485275 | S. cerevisiae Candida pump triplex, Nile Red efflux | 330,000 tested, 0.44% active;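 active = plate passing quality check with inhibition over a set limit, or well fluorescence over plate mean plus 4 SD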;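 note: Nile Red retained in pooled yeast measured as flow cytometry median fluorescence; higher means more Nile Red kept so more efflux inhibition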
# H9c2 protect = protects H9c2 cardiomyocytes from peroxide injury. H2O2 injury protection, ATPLite, 2 h. protection from H2O2 cell death, % at 20 µM. 360,000 tested, 0.63% active;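 active = compounds giving at least 50% protection of heart cells from peroxide-induced death in the single-dose screen, raw or plate-pattern-corrected value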
# KCC2 sec1 = KCC2 (human) modulation, secondary assay; shares compounds with Cl transport mod; HEK293-KCC2, thallium flux, FluoZin2 fluorescence; active compounds read high; normalised thallium flux (F/F0 slope) at 10 µM; 3,700 tested, 15% active; AID 1713;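 active = thallium flux slope above the same plate's solvent-only control mean plus 3 SD; inconclusive = the two replicate wells disagree; inactive = no significant difference from solvent-only control wells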
# KCC2 bumet counter = thallium flux despite bumetanide block in KCC2 cells, secondary assay 3; shares compounds with Cl transport mod; HEK293-KCC2 + bumetanide/ouabain, thallium flux FluoZin2; active compounds read high; normalized thallium flux at 10 µM; 3,700 tested, 49% active; AID 1714;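 active = thallium entry rate above the same plate's blocked-transporter control wells by more than 3 SD; inconclusive = the two repeat wells disagree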;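 note: raw slope of fluorescence over initial fluorescence between 10 and 20 s after thallium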
# KCC2 secondary2 = confirmation of human KCC2 transport modulators | shares compounds with Cl transport mod | HEK293-KCC2, thallium flux FluoZin2 fluorescence; actives lie on both sides; F/F0 rise rate, 10–20 s post-thallium | normalized thallium flux at 10 µM | 3,700 tested, 23% active;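 active = thallium flux slope more than 3 SD above or below the plate's solvent-only control mean, mostly below; inconclusive = the two repeat wells disagreed; inactive = no significant shift from solvent-only controls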
# HEK counter1 = counter-screen for KCC2 modulators: effect in parental HEK293 cells. shares compounds with Cl transport mod. thallium flux FluoZin2, ouabain; baseline-ratio fluorescence slope, 10–20 s after thallium. thallium flux rate (normalised fluorescence) at 10 µM. 3,700 tested, 46% active. AID 1716;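 active = thallium flux rate significantly above the same plate's solvent-only control wells, beyond their mean plus 3 SD; inconclusive = the two replicate wells gave conflicting results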
# KCC2 retest ouab = KCC2 (human) modulation, ouabain retest; shares compounds with Cl transport mod; HEK293-KCC2, thallium flux FluoZin2 fluorescence; bidirectional: low = inhibitor, high = activator; raw Tl+ flux slope (below DMSO = inhibition, above = activation) at 10 µM; 3,700 tested, 48% active; AID 1717;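 active = thallium flux slope beyond 3 SD from same-plate DMSO control mean in most replicates, usually higher, sometimes lower; inconclusive = repeat tests gave conflicting results; inactive = no significant difference from controls in most replicates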;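 note: slope of initial-normalized fluorescence between seconds 10 and 20 after thallium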
# HEK293 Tl flux2 = acts in parental HEK cells, second KCC2 counter-screen; shares compounds with Cl transport mod; HEK293 parental, thallium flux FluoZin-2 fluorescence slope; thallium flux slope at 10 µM; 3,700 tested, 33% active; AID 1718;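 active = thallium flux slope above the same plate's solvent-control mean plus 3 SD in both duplicate wells; inconclusive = duplicate wells that disagreed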;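 note: run without ouabain in cells lacking the KCC2 cotransporter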
# A number is an active result; 0 = inactive; ? = inconclusive; - = no result given.
SMILES,Cl transport mod,PHOSPHO1 block,Calb FLC,Efflux pump mplx,H9c2 protect,KCC2 sec1,KCC2 bumet counter,KCC2 secondary2,HEK counter1,KCC2 retest ouab,HEK293 Tl flux2
C=CCN1CCN(C(=O)c2cc3c(s2)CCCC3)CC1,-,0,0,0,0,-,-,-,-,-,-
COc1ccc(C(c2nnnn2Cc2ccccc2)N2CCN(c3ccccc3)CC2)cc1 (centres undefined),0,0,0,0,0,-,-,-,-,-,-
O=C(Cn1sc2ccccc2c1=O)N1CCN(C(=O)c2ccco2)CC1,-,0,0,0,0,-,-,-,-,-,-
CC1(C(=O)NS(=O)(=O)c2cccc(OC(F)F)c2)CCN1C(=O)c1ccccc1CCc1ccccc1 (centres undefined),-,-,-,-,0,-,-,-,-,-,-
CCc1ccc(OCCNC(=O)c2ccccc2SCc2ccc(F)cc2)cc1,-8.8,0,0,0,0,0,0,0.023,0,0.013,0
COc1cccc(C2/C(=C(/O)c3cnn(-c4ccccc4)c3C)C(=O)C(=O)N2CCN(C)C)c1OC (centres undefined),0,0,0,0,0,-,-,-,-,-,-
CC(=O)Nc1cccc(/C(C)=N/NC(=S)NC(C)C)c1,0,0,0,0,0,-,-,-,-,-,-
COc1ccc(C(=O)CSc2nnc(CNc3ccc(F)cc3)o2)cc1,0,0,0,0,0,-,-,-,-,-,-
Cc1cccc(-n2c(-c3csc4ccccc34)n[nH]c2=S)c1,17,0,0,0,0,0.013,0.069,0,0.026,0.055,?
CC(C)c1onc(C(=O)N2CCN(Cc3ccccc3)CC2)c1[N+](=O)[O-],-4.9,0,0,0,0,0,0,0.028,0,0.015,0
Cc1ccsc1C(=O)Nc1nnc(-c2ccco2)o1,-,0,0,0,0,0.013,0.026,0,0.015,0.03,0.011
Cc1ccc(S(=O)(=O)N(C)C)cc1NC(=O)COC(=O)CSc1ccccc1,-,-,0,0,0,-,-,-,-,-,-
COc1ccc(C(=O)NC(=S)NNC(=O)c2ccc(NC(=O)C(C)C)cc2)cc1,0,0,0,0,0,-,-,-,-,-,-
O=C1c2cccc3c([N+](=O)[O-])ccc(c23)C(=O)N1Cc1cccnc1,-5,0,?,-,0,0.0041,?,0.026,0.0058,0.014,0.0084
CNC(=O)CSc1nc(N)c2c3c(sc2n1)CCC3,-5.85,0,0,0,0,0,0,0,0,0,0
O=[N+]([O-])c1ccc(O)c(/C=N/n2cnc3ccccc32)c1,-4.5,0,0,0,0,0,0,0.021,0.0061,0.013,?
Oc1[nH]c2ccccc2c1N=Nc1nc(Nc2ccccc2)nc(N2CCOCC2)n1,0,0,0,0,0,-,-,-,-,-,-
Cc1ccc(NC(=O)Nc2nnc(-c3ccncc3)s2)cc1C,0,0,0,0,0,-,-,-,-,-,-
CCOC(=O)c1cc(-c2ccccc2C)nn1CC1CC(c2ccc(OC)cc2)=NO1 (centres undefined),-,-,-,0,0,-,-,-,-,-,-
Cc1ccc(C)c(N2CCN(C(=O)Nc3ccc4c(c3)N(C)C(=O)CS4)CC2)c1,0,0,0,0,0,-,-,-,-,-,-
CC1CCCN(C(=O)c2ccc3c(=O)n(C4CCCC4)c(=S)[nH]c3c2)C1 (centres undefined),15,0,0,0,0,0,0.025,?,0.022,?,0
COC(=O)c1c(NC(=S)Nc2cc(OC)c(Cl)cc2OC)sc2c1CCCCC2,6.9,0,0,0,0,0.015,0.025,0,0.011,0,?
CC1(c2cccc3ccccc23)OC(=O)c2ccccc21 (centres undefined),-,-,-,-,0,-,-,-,-,-,-
O=C(c1ccc2c(=O)n(C3CCCC3)c(=S)[nH]c2c1)N1CCCCCC1,5.3,0,0,0,0,0,0.025,0,0.01,0,0.013
